LASV entry inh: inhibitors of Lassa virus binding or cell entry; Potency, µM (highest dose often 37.9 µM), without a hit: at the highest dose activity change, negative = inhibition, usual class: inhibitors; Lassa virus pseudotype entry inhibition, cell reporter; actives 1.2% (n = 300,000); AID 540256; calls by dose curve; tested in HEK293 cells; also: potency is read from the fitted curve at half-maximal effect; nearly all actives have a fitted effect of over 50% in size
Pf growth 96h: P. falciparum growth inhibition at 96 hour, primary screen for plastid delayed-death inhibitors; actives 6.9% (n = 320,000); AID 504834; P. falciparum luciferase reporter growth, 96 h; Potency, µM (titrated, usually from 28.7 µM), inactives show at the top dose activity change, negative = inhibition, hits mostly inhibitors; also: potency is read from the fitted curve at half-maximal effect
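Compounds incubated with erythrocytes infected by luciferase-expressing P. falciparum (2% hematocrit, 0.05% parasitemia final) for 96 hours, 37 C in 5% CO2. Growth inhibition scored as decreased luciferase luminescence.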
MARV entry inh: blocks Marburg virus binding to or entry into cells. Marburg virus pseudotyped entry inhibition, cell reporter. Potency, µM (titrated, usually from 37.8 µM), without a hit: at the highest dose activity change, negative = inhibition, most hits filed as inhibitors. actives 1.8% (n = 300,000); calls by dose curve; tested in HEK293 cells; also: potency is read from the fitted curve at half-maximal effect
HCMV inh: blocks human cytomegalovirus replication; HFF cells, HCMV-luciferase reporter, 72 h; stronger effect = lower value; activity change, negative = inhibition, % at 57.5 µM; actives 4.5% (n = 410,000); in the data active = activity change below about -60%; inconclusive = no clear call, values can overlap the other calls; inactive = above about -39%
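Two compound doses tested in HFFs infected with HCMV-luciferase, MOI 1 PFU/cell, 72 h at 37C. Lysate luminescence read with OneGlo; data normalized against buffer-only and 10uM Salinomycin inhibitor controls.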
Pf growth 48h: inhibits P. falciparum growth in the first generation, 48 h. actives 5.9% (n = 310,000). P. falciparum luciferase growth in erythrocytes, 48 h. Potency, µM (series often up to 28.7 µM), without a hit: at the top dose activity change, negative = inhibition, hits mostly inhibitors. AID 504832; also: potency is read from the fitted curve at half-maximal effect
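Here the parasites carry a stable luciferase gene and grow inside erythrocytes in Albumax-based RPMI medium with compound for one erythrocytic cycle. Activity is scored as loss of luminescent signal.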
HCV inhibitor: blocks hepatitis C virus; Huh7.5.1 HCVcc-Cre infection, luciferase reporter, 44 h; Potency, µM (series often up to 41.8 µM), for inactives: at the highest dose activity change, negative = inhibition, hits mostly inhibitors; actives 3.4% (n = 340,000); AID 651820; also: potency is read from the fitted curve at half-maximal effect
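After 44 h co-culture of compound, cells and HCVcc-Cre (~0.5 moi), substrate is added for 15 min at room temperature and luciferase measured over 15 sec. Cells were seeded at 1,000/well and pre-cultured 4 h.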
The depositor's hits bear a star; ? = inconclusive; . = no result given; + = active, no number; ! = a repeat was not active; [ ] = another dose, or the depositor's remark. Compounds with a hit are over-represented: about 14% of the library has one in this group of screens. Unless noted, calls follow the shape of the dose curve; as a rule, active = well fitted inhibition curve with a large enough effect; inconclusive = small, poorly fitted or top-dose-only effect, or another doubt; inactive = no such curve, though single readings can be large or run the other way. % is scaled to controls: 0 for no effect and ±100 for the full control effect.

SMILES	LASV entry inh	Pf growth 96h	MARV entry inh	HCMV inh	Pf growth 48h	HCV inhibitor
Cc1sc2ncnc(N3CCC(C(=O)Nc4ccc(C#N)cc4)CC3)c2c1C	-7%	?	20%	-3	?	7%
CN(C)C(CNC(=O)c1cccc(S(=O)(=O)Nc2ccc(SC(F)F)cc2)c1)c1ccccc1 (stereo unspecified)	.	.	.	17	.	-1%
COc1ccc(-n2ncc(C(=O)NCCCN3CCCCC3)c2C2CCN(C(=O)OC(C)(C)C)CC2)cc1	-17%[46.1 µM]	.	.	+	.	.
Clc1ccc(-c2csc(N3CCCCCC3)n2)cc1	.	?	.	12	108%	-11%
COc1cccc([C@@H]2Oc3ccc(Br)cc3C(=O)[C@@H]2OC(=O)N[C@H](C)C2CCCCC2)c1	.	.	-30%[14.2 µM]	.	.	.
Cc1ccc2nc(N3CCN(S(=O)(=O)c4ccc5c(c4)OCCO5)CC3)c(C#N)cc2c1	?	-16%	?	-40	-15%	14µM*
COc1ccc(CNC(=O)CN(C(=O)c2csnn2)c2cccc(C(C)=O)c2)cc1	8%	?	6%[46.1 µM]	-26	2%	2%
CC1CC1C(=O)Nc1ccc(-c2ccccc2)cc1 (stereo unspecified)	?	13µM*	-2%	-13	-12%	?
COc1ccc(CCn2c(=N)c(C(=O)NCC3CCCO3)cc3c(=O)n4cccc(C)c4nc32)cc1 (stereo unspecified)	.	?	.	-108*	?	-24%
COc1ccc2nc(C(F)(F)Cl)c(C#N)c(N)c2c1	.	2%	.	-88*	?	5%
CCCc1ccc(OC(=O)c2sc3ncn(Cc4cccc(F)c4)c(=O)c3c2C)cc1	26%[46.1 µM]	.	.	-9	.	.
CCN(CC)CCCNC(=O)c1cc2c(-c3cccc(OC)c3)nn(C)c2s1	.	80%	.	75	8.3µM*	11µM*
CCN1CCN(C(=S)Nc2cccc(C(F)(F)F)c2)CC1	20%	9.3µM*	36%	-25	19%	-2%
CCCCNC(=O)c1nc(C2CCN(S(=O)(=O)c3c(F)cccc3F)CC2)oc1-c1cccc(C(F)(F)F)c1	.	.	.	10	.	.
CCCCC(=O)Nc1nc2c(OC)ccc(OC)c2s1	.	?	.	97	.	?
Cc1nc(N2CCN(S(=O)(=O)c3ccccc3C#N)CC2)c2c(-c3ccccc3)csc2n1	.	?	.	-74*	10µM*	8.9µM*
Cc1ccc(SCCCCN2CCNCC2)cc1	29%	12%	?	-1	39%	11µM*
CCN1CCN(C(=O)c2ccc3c(c2)N(Cc2cccc(Cl)c2)C(=O)c2ccccc2S3(=O)=O)CC1	?	.	.	-65*	.	.
CCOc1ccccc1-n1c(CNc2ccc(F)cc2)nnc1SCC(=O)NCc1ccco1	-14%	5%	?	-7	12µM*	-8%
Cc1ccc(Cn2ccc(=O)c(Cc3c(Cl)cccc3Cl)c2C)cc1	-11%	0.41µM*	-8%	-6	?	?
Cc1ccc(S(=O)(=O)N2CCOCC2)cc1C(=O)Nc1ccc(-c2cn3ccsc3n2)cc1	?	-11%	?	-16	9.3µM*	10µM*
FC(F)(F)c1cccc(N2CCN(Cc3nnc(-c4ccc5c(c4)OCO5)o3)CC2)c1	-3%[46.1 µM]	.	-8%[46.1 µM]	1	.	.
CN1CCN(c2oc(COc3ccc(-c4ccccc4)cc3)nc2C#N)CC1	-14%	-17%	?	28	-19%	5µM*
CCc1ccc(C2c3[nH]c4ccccc4c3CCN2C(=O)CN2CCN(CC)CC2)cc1 (stereo unspecified)	?	?	13µM*	24	10µM*	?
Clc1ccc2nc(NCc3ccccc3)c3nncn3c2c1	4%[46.1 µM]	.	4%[46.1 µM]	64	.	.
SMILES	LASV entry inh	Pf growth 96h	MARV entry inh	HCMV inh	Pf growth 48h	HCV inhibitor
O=C(c1ccc(NS(=O)(=O)c2cccs2)cc1)N1CCCCC1	-2%	-2%	-2%	13	16%	2.8µM*
C=CCn1c(N)c(C(=O)Nc2ccc(C)cc2)sc1=S	.	6%	-3%	-91*	.	-9%
O=C(O)/C=C/c1ccccc1	.	-9%	.	.	-6%	.
Cc1ccc(N/N=C/c2ccc(N3CCOCC3)cc2)cc1C	18%	10µM*	0%	1	-16%	-7%
Cc1sc(NC(=O)c2ccco2)c(C(c2ccccc2)N2CCC(C)CC2)c1C (stereo unspecified)	?	?	?	?	5.2µM*	?
C=C(C)CNC(=S)N/N=C/c1ccco1	2%[46.1 µM]	?	?	-61*	?	5%
CCN(CC)CCNC(=O)c1ccc(NCN2C(=O)NC(c3ccccc3)(c3ccccc3)C2=O)cc1	.	.	.	7	.	.
C=CCN(CC=C)C(=O)C1CCN(S(=O)(=O)c2ccc(N3CCCC3=O)cc2)CC1	.	7.4µM*	.	-19	-19%	-12%
O=C(c1ccoc1)N1CCC(CO)(CCc2ccccc2)CC1	1%[46.1 µM]	12µM*	8%[46.1 µM]	7	6%	-7%
COc1ccc(C)cc1NC(=O)CSc1nc2ccccc2nc1N1CCOCC1	?	.	?	20	.	.
O=C(Cc1ccc(NC(=O)N2CCSc3ncccc32)cc1)NCc1ccccc1Cl	4%[46.1 µM]	.	.	9	.	.
Cc1cccc(C(O)c2ncc(-c3ccc(Cl)cc3)[nH]2)c1C (stereo unspecified)	.	.	.	-22	.	.
Cc1cc(-c2cc(NC=O)c3ncc(-c4cccc(C(=O)NCCN(C)C)c4)n3c2)cc(C)c1O	.	.	.	9	.	.
Cc1cccc(N(C)c2nc3ccc(C(=O)c4ccccc4)cc3n3c(C)nnc23)c1	-6%[46.1 µM]	.	.	0	.	.
CCn1cc(C(=O)N2CCN(c3cccc(C)c3)C(C)C2)c(=O)c2cc(S(=O)(=O)N3CCOCC3)ccc21 (stereo unspecified)	5%[46.1 µM]	.	-6%[46.1 µM]	12	.	.
CN(c1ccccc1)S(=O)(=O)c1cccc(C(=O)Nc2ccc(N3CCOCC3)cc2)c1	-54%	?	?	-34	?	10µM*
CC1(c2nnnn2-c2ccc3c(c2)OCCO3)CCC(=O)N1CCc1ccc(O)cc1 (stereo unspecified)	.	.	.	-7	.	.

Screens as filed in PubChem.
